From PubChem BioAssay AID1259421 (Broad Institute, 2018) come the findings set out here.

Where “and” joins values, the source holds several entries; their conditions need not be identical. Identical values can stand only once. The whole screen tested about 6,400 compounds, of which about 610 (9.5%) were called active. Rule as the data show it: active = activity change below about -70%; inconclusive = no clear call, values can overlap the other calls; inactive = above that. The entries come from a sample that favours actives as a whole. Some structures have more than one record in an assay (separate samples or runs), and their calls can disagree.

The nature of the assay: Toxoplasma gondii ME49Luc growth in HeLa cells, luciferase, no IFN-y, primary screen (AID 1259421). As to conditions: T. gondii ME49Luc in HeLa, 72 h, stronger effect = lower value, concentration not given here.
`CC/C=C\C/C=C\C/C=C\C/C=C\C/C=C\C/C=C\CCC(=O)OCC`: the activity change, negative = inhibition is 4.98% (inactive).
To `CN1CCN(c2nc(C3=C(c4c[nH]c5ccccc45)C(=O)NC3=O)c3ccccc3n2)CC1` belongs -9.55% (inactive).
Take `COc1cc2c(cc1OC)[C@@H]1C(=O)c3ccc4c(c3O[C@@H]1CO2)C=CC(C)(C)O4`: the activity change, negative = inhibition was -20.6% (inactive).
As to `C#C[C@]1(O)CCC2C3CCc4cc(OC)ccc4C3CC[C@@]21C` (some centres not stated), the activity change, negative = inhibition is 7.57% (inactive).
The figure for `NS(=O)(=O)OC[C@@H]1C[C@@H](n2ccc3c(N[C@H]4CCc5ccccc54)ncnc32)C[C@@H]1O` is -17.2% (inactive).
As for `O=C(O)c1cc(O)c2c(c1)C(=O)c1cccc(O)c1C2=O`, the activity change, negative = inhibition is 18.1% (inactive).
`CCCCOC(=O)c1cc2c(cn1)[nH]c1ccccc12`: the activity change, negative = inhibition was 42.7% (inactive) and 253% (inactive).
The figure for `OC(CN1CCNCC1)Cn1c2ccc(Br)cc2c2cc(Br)ccc21` (configuration not stated) is -61.8% (inactive); for `Cc1ccc(/C(=C\CN2CCCC2)c2ccccn2)cc1` it is 0.786% (inactive) and 2.04% (inactive).
The figure for `CO[C@H]1C[C@H](O[C@H]2[C@H](C)[C@@H](OC3O[C@H](C)C[C@H](N(C)C)[C@H]3OC(C)=O)[C@@H](C)C[C@]3(CO3)C(=O)[C@H](C)[C@@H](OC(C)=O)[C@@H](C)[C@@H](C)OC(=O)[C@@H]2C)O[C@@H](C)[C@@H]1OC(C)=O` (some centres not stated) is 5.2% (inactive); for `CC(=O)O[C@]1(C(C)=O)CC[C@H]2[C@@H]3CCC4=CC(=O)CCC4=C3[C@@H](c3ccc(N(C)C)cc3)C[C@@]21C` it is -58.3% (inactive); for `O=C(O)c1cc(N(Cc2ccccc2O)Cc2ccccc2O)ccc1O` it is 2.11% (inactive).
To `NCCc1ccn[nH]1` belongs 7.65% (inactive); to `CN1CCc2ccccc2Cc2[nH]c3ccccc3c2CC1`, 12.1% (inactive).
In the case of `CC(N)(C(=O)O)c1ccc(-c2nn[nH]n2)cc1` (configuration not stated), the activity change, negative = inhibition was 3.49% (inactive).
To `Clc1ccc(CCCOCCCN2CCCCC2)cc1` belongs 2.37% (inactive); to `CC(=O)c1ccc(N2CCOCC2)cc1O`, 0.777% (inactive); to `CCCC(=O)N1CCCN(c2nc(N)c3cc(OC)c(OC)cc3n2)CC1`, 13% (inactive).
For the compound `C/C(=N\NC(=S)N1CCC1)c1ccccn1`, the activity change, negative = inhibition is -84.6% (active).
To `Cc1c[nH]c2ccccc12` belongs -2.35% (inactive); to `NC(=O)/N=N/C(N)=O`, 7.42% (inactive); to `Cc1ccc(-c2csc(NC(=O)c3ccccc3)n2)c(C)c1`, 73.8% (inactive).
The figure for `CC(=O)Nc1ccccc1` is 7.35% (inactive) and 14.6% (inactive); for `Cn1cnc([N+](=O)[O-])c1Sc1ncnc2nc[nH]c12` it is -68.2% (inactive) and -74.1% (active).
For `CCNC(=O)Nc1ccc(-c2nc3c(c(N4CCOC[C@@H]4C)n2)CCN(C2COC2)C3)cc1`, the activity change, negative = inhibition was -37.1% (inactive).
For the compound `CC(C)(C)OC(=O)N[C@H]1CCCCC/C=C\[C@@H]2C[C@@]2(C(=O)NS(=O)(=O)C2CC2)NC(=O)[C@@H]2C[C@@H](OC(=O)N3Cc4cccc(F)c4C3)CN2C1=O`, the activity change, negative = inhibition was 19.7% (inactive).
The figure for `CCCCCCC(=O)OC1CC(C)(C)NC(C)(C)C1` is 10.7% (inactive) and -2.86% (inactive).
The figure for `N#Cc1cc(-c2n[nH]c(-c3ccncc3)n2)ccn1` is 17.6% (inactive); for `CC(C)n1nnc2cc(C(=O)O)ccc21` it is 9.2% (inactive) and 12.9% (inactive); for `CC(C)(C)CC(C)(C)c1ccc(O)c(-n2nc3ccccc3n2)c1` it is 47.6% (inactive).
Turning to `CC(C)N(C[C@H]1O[C@@H](n2cnc3c(N)ncnc32)[C@H](O)[C@@H]1O)C1CC(CCc2nc3ccc(C(C)(C)C)cc3[nH]2)C1` (some centres not stated), the activity change, negative = inhibition is 8.46% (inactive) and -64.1% (inactive).
`CN[C@H](C(=O)N[C@H](C(=O)N(C)[C@H](/C=C(\C)C(=O)O)C(C)C)C(C)(C)C)C(C)(C)c1ccccc1`: the activity change, negative = inhibition is -73.6% (active).
As to `C1CCC2(CC1)CCNCC2`, the activity change, negative = inhibition was -1.4% (inactive).
As to `CC1(COc2ccc(CC3SC(=O)NC3=O)cc2)CCCCC1` (configuration not stated), the activity change, negative = inhibition is 54.6% (inactive) and 38.2% (inactive).
As to `CO/N=C(/C(=O)N[C@@H]1C(=O)N2C(C(=O)OCOC(=O)C(C)(C)C)=C(/C=C/c3scnc3C)CS[C@H]12)c1csc(N)n1`, the activity change, negative = inhibition is 2.91% (inactive).
To `CNC(=O)c1c(-c2ccc(F)cc2)oc2cc(N(CCO)S(C)(=O)=O)c(C3CC3)cc12` belongs 4.4% (inactive).
To `c1cc(-c2cnn3cc(-c4ccc(N5CCNCC5)cc4)cnc23)c2cccnc2c1` belongs -84.7% (active).
For `O=c1c(O)c(-c2ccccc2)oc2cc(O)ccc12`, the activity change, negative = inhibition was 31.5% (inactive).
For `CC1(CN)Cc2ccccc2C1`, the activity change, negative = inhibition was 26% (inactive).
To `Cc1cc(O)cc2c1O[C@](C)(CCC[C@H](C)CCC[C@H](C)CCCC(C)C)CC2` belongs -4.66% (inactive).
The figure for `O=C(C[C@H]1NCCC[C@@H]1O)Cn1cnc2cc(Br)c(Cl)cc2c1=O` is -86% (active).
To `CC(C)(C)NCC(O)COc1nsnc1N1CCOCC1` (configuration not stated) belongs -0.1% (inactive).
For `Nc1nc(-c2ccc(Cl)c(Cl)c2)c(-c2ccncc2)s1`, the activity change, negative = inhibition was -9.5% (inactive).
The figure for `CCCc1c(OCC(O)COc2ccc3c(=O)cc(C(=O)O)oc3c2CCC)ccc(C(C)=O)c1O` (configuration not stated) is 10.3% (inactive) and -5.08% (inactive); for `CCC1(c2cnc[nH]2)Cc2ccccc2C1` it is 52.1% (inactive); for `O=C1c2c(O)ccc(O)c2C(=O)c2c(NCCNCCO)ccc(NCCNCCO)c21` it is -73.8% (active) and -3.38% (inactive).
Turning to `CC(C)C[C@@H](NC(=O)OCC1c2ccccc2-c2ccccc21)C(=O)O`, the activity change, negative = inhibition is 145% (inactive) and 359% (inactive).
As for `C=C(NC(=O)C(=C)NC(=O)c1csc(C2=N[C@H]3c4csc(n4)[C@H]4NC(=O)c5csc(n5)[C@H]([C@@](C)(O)[C@@H](C)O)NC(=O)[C@H]5CSC(=N5)/C(=C/C)NC(=O)[C@H]([C@@H](C)O)NC(=O)c5csc(n5)[C@]3(CC2)NC(=O)[C@H](C)NC(=O)C(=C)NC(=O)[C@H](C)NC(=O)[C@H](C(C)CC)N[C@@H]2C=Cc3c([C@H](C)O)cc(nc3[C@H]2O)C(=O)O[C@@H]4C)n1)C(N)=O` (some centres not stated), the activity change, negative = inhibition is -5.27% (inactive).
Consider `CC(=O)OC[C@H]1O[C@@H](n2ccc(=O)[nH]c2=O)[C@H](OC(C)=O)[C@@H]1OC(C)=O`, for which the activity change, negative = inhibition is 8.3% (inactive).
To `N[C@@H]1CCCCN(c2c(F)cc3c(=O)c(C(=O)O)cn(C4CC4)c3c2Cl)C1` belongs 4.72% (inactive); to `O=C(Nc1cccc(Cl)c1)Nc1ncc(CCNc2ncnc3ccsc23)s1`, -92.1% (active); to `NS(=O)(=O)c1ccc(N=Cc2c(O)[nH]c3ccccc23)cc1`, 13.4% (inactive).
`OC1(c2ccc(Cl)cc2)CCNCC1`: the activity change, negative = inhibition is 13.9% (inactive).
The figure for `COc1ccc2c3c1OC1CC(O)C=CC31CCN(C)C2` (configuration not stated) is 4.76% (inactive).
To `COc1cccc2c1C(=O)c1c(O)c3c(c(O)c1C2=O)C[C@@](O)(C(=O)CO)C[C@@H]3O[C@H]1C[C@H](N)[C@H](O)[C@H](C)O1` belongs -78.1% (active) and -79.4% (active).
To `OC(c1ccccc1)(c1ccccc1)C12CC[N+](CCOCc3ccccc3)(CC1)CC2` belongs 13.9% (inactive); to `CC(=O)Nc1nnc(S(N)(=O)=O)s1`, 18.1% (inactive) and 14.1% (inactive); to `C#C[C@]1(O)CC[C@H]2[C@@H]3CCC4=CC(=O)CC[C@@H]4[C@H]3CC[C@@]21CC`, -67.7% (inactive).
With `Cc1ccc(/C(=C/CN2CCCC2)c2ccccn2)cc1`, the activity change, negative = inhibition was -1.47% (inactive).
The figure for `CCN(CC)CCNC(=O)c1c(C)[nH]c(/C=C2\C(=O)Nc3ccc(F)cc32)c1C` is -75.8% (active).
To `Cc1ccc2c(c1)C(=O)C1(O)CCN(c3ccccc3)C1=N2` (configuration not stated) belongs 12.8% (inactive); to `c1cc(OCCN2CCCCC2)cc(-c2n[nH]c3ccc(-c4ncn[nH]4)cc23)c1`, -32.3% (inactive).
The figure for `O=C(Nc1ccncc1)Nc1ccc(-c2nc(N3CCOCC3)nc(N3C4CCC3COC4)n2)cc1` is -80% (active); for `CCCCNc1ncc(-c2ccc(CN3CCOCC3)cn2)c(NC2CCC(O)CC2)n1` (configuration not stated) it is -67.2% (inactive); for `CC(C)=CCCC(C)(OC1OC(COC2OC(CO)C(O)C2O)C(O)C(O)C1O)C1CCC2(C)C1C(O)CC1C3(C)CCC(OC4OC(CO)C(O)C(O)C4OC4OC(CO)C(O)C(O)C4O)C(C)(C)C3CCC12C` (configuration not stated) it is 4.49% (inactive).
Turning to `CCC1OC(=O)[C@H](C)C(=O)[C@H](C)[C@@H](OC2O[C@H](C)C[C@H](N(C)C)[C@H]2O)[C@](C)(OC)C[C@@H](C)C(=O)[C@@H](C)[C@@H]2N(CCCCn3cnc(-c4cccnc4)c3)C(=O)O[C@]12C` (some centres not stated), the activity change, negative = inhibition was -0.624% (inactive).
As to `COc1ccc(F)c(F)c1C(=O)c1cnc(NC2CCN(S(C)(=O)=O)CC2)nc1N`, the activity change, negative = inhibition was -87.7% (active).
To `CNC(=O)[C@H](Cc1ccccc1)NC(=O)[C@H](CC(C)C)[C@H](CSc1cccs1)C(=O)NO` belongs -1.31% (inactive) and 10.6% (inactive).
To `CCc1cc2c(cc1N1CCC(N3CCOCC3)CC1)C(C)(C)c1[nH]c3cc(C#N)ccc3c1C2=O` belongs 16.2% (inactive); to `Cc1cc(O)c(C=O)c2c1C(=O)Oc1c(C)c(O)c3c(c1O2)C(O)OC3=O` (configuration not stated), -75.6% (active).
The figure for `COc1ccc(CCO[C@@H]2CCCC[C@H]2N2CC[C@@H](O)C2)cc1OC` is 23% (inactive); for `Oc1ccc(Cl)c2cccnc12` it is 17.5% (inactive) and 6.79% (inactive); for `CNC(=O)CN1CCC(Oc2cc3c(Nc4cccc(Cl)c4F)ncnc3cc2OC)CC1` it is -53.4% (inactive).
On to `C[C@@H](Oc1cc(-n2cnc3ccc(CN4CCN(C)CC4)cc32)sc1C(N)=O)c1ccccc1C(F)(F)F`, for which the activity change, negative = inhibition was -75.7% (active).
To `Nc1ncnc2c1ncn2[C@@H]1O[C@H](COP(=O)(O)OP(=O)(O)OP(=O)(O)OP(=O)(O)OC[C@H]2O[C@@H](n3cnc4c(N)ncnc43)C(O)C2O)C(O)C1O` (some centres not stated) belongs -3.47% (inactive).
As to `COc1ccc2cc(-c3nc(-c4ccc(S(C)=O)cc4)[nH]c3-c3ccncc3)ccc2c1` (configuration not stated), the activity change, negative = inhibition is -51.3% (inactive).
As to `CN1N=C(C(N)=O)CCC1=O`, the activity change, negative = inhibition was 5.39% (inactive).
To `Cc1cccc(C)c1NC(=O)c1cc(S(N)(=O)=O)c(Cl)cc1O` belongs 15.4% (inactive); to `CNC(=O)c1ccccc1Nc1cc(Nc2ccc(N3CCOCC3)cc2OC)ncc1C(F)(F)F`, -46.5% (inactive); to `CCCCCCCCCCCCCCCC[n+]1ccccc1`, -12.3% (inactive) and -82.5% (active).
As to `O=C(N/N=C/c1ccc([N+](=O)[O-])o1)c1ccc(O)cc1`, the activity change, negative = inhibition was -85.5% (active).
Consider `C[C@]12CCC3c4ccc(OC(=O)c5ccccc5)cc4CCC3C1CC[C@@H]2O` (some centres not stated), for which the activity change, negative = inhibition was -85.4% (active).
